Laboratory results taken from the supplement of paper PMC12282887.
± gives the standard deviation of the averaged measurements.

Experiments:
Test in all cases: promoter activity interaction Z-score (Lux/OD deviation from empty-vector control); higher = stronger promoter induction by the compound
[1] = test system: E. coli BW25113 acrABp lux reporter
Method in brief: (§1)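 Every compound was given at four 1:2 dilutions, in biological duplicates, to E. coli BW25113 carrying low-copy luxCDABE promoter reporters in wild-type or single-gene deletion backgrounds. Growth in 40 µl LB Lennox in 384-well plates at 37°C was followed by OD600 and luminescence readings every 30 min for 12 h, integrated over 0–8 h for wild type and 1–9 h for deletion strains, with wells below 10% of the median growth value excluded. Scores are Z-transformed residuals of growth-normalised luminescence fitted against a control.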

[2] = test system: E. coli BW25113 micFp lux reporter
Method in brief: as §1

[3] = test system: E. coli BW25113 ompFp lux reporter
Method in brief: as §1

[4] = test system: E. coli BW25113 robp lux reporter
Method in brief: as §1

[5] = test system: E. coli BW25113 soxSp lux reporter
Method in brief: as §1

[6] = test system: E. coli BW25113 tolCp lux reporter
Method in brief: as §1

[7] = 0.0054 µg/ml, genetic background: wild type
[8] = 0.0054 µg/ml, genetic background: ΔmarA
[9] = 0.0054 µg/ml, genetic background: Δrob
[10] = 0.0054 µg/ml, genetic background: ΔsoxS
[11] = 0.011 µg/ml, genetic background: wild type
[12] = 0.011 µg/ml, genetic background: ΔmarA
[13] = 0.011 µg/ml, genetic background: Δrob
[14] = 0.011 µg/ml, genetic background: ΔsoxS
[15] = 0.022 µg/ml, genetic background: wild type
[16] = 0.022 µg/ml, genetic background: ΔmarA
[17] = 0.022 µg/ml, genetic background: Δrob
[18] = 0.022 µg/ml, genetic background: ΔsoxS
[19] = 0.044 µg/ml, genetic background: wild type

Compound: C[C@H]1[C@H](NC(=O)/C(=N\OC(C)(C)C(=O)O)c2csc(N)n2)C(=O)N1S(=O)(=O)O [Aztreonam]
- promoter activity interaction Z-score [1, 7]: -0.253 ± 0.084
- promoter activity interaction Z-score [1, 8]: -0.209 ± 1.9
- promoter activity interaction Z-score [1, 9]: -0.333 ± 0.022
- promoter activity interaction Z-score [1, 10]: -0.321 ± 0.053
- promoter activity interaction Z-score [1, 11]: 0.0466 ± 0.11
- promoter activity interaction Z-score [1, 12]: 1.29 ± 1.5
- promoter activity interaction Z-score [1, 13]: -0.509 ± 0.068
- promoter activity interaction Z-score [1, 14]: -0.163 ± 0.42
- promoter activity interaction Z-score [1, 15]: -0.332 ± 0.23
- promoter activity interaction Z-score [1, 16]: 0.66 ± 1.8
- promoter activity interaction Z-score [1, 17]: -0.535 ± 0.26
- promoter activity interaction Z-score [1, 18]: -0.424 ± 0.41
- promoter activity interaction Z-score [2, 7]: -0.16 ± 0.07
- promoter activity interaction Z-score [2, 8]: 0.09 ± 0.019
- promoter activity interaction Z-score [2, 9]: -0.0804 ± 0.089
- promoter activity interaction Z-score [2, 10]: -0.271 ± 0.15
- promoter activity interaction Z-score [2, 11]: 0.0711 ± 0.15
- promoter activity interaction Z-score [2, 12]: 0.045 ± 0.1
- promoter activity interaction Z-score [2, 13]: -0.174 ± 0.022
- promoter activity interaction Z-score [2, 14]: 0.375 ± 0.11
- promoter activity interaction Z-score [2, 15]: -0.368 ± 0.07
- promoter activity interaction Z-score [2, 16]: 0.0282 ± 0.096
- promoter activity interaction Z-score [2, 17]: -0.184 ± 0.33
- promoter activity interaction Z-score [2, 18]: -0.331 ± 0.2
- promoter activity interaction Z-score [3, 7]: 0.304 ± 0.71
- promoter activity interaction Z-score [3, 8]: 1.01 ± 0.48
- promoter activity interaction Z-score [3, 9]: 0.73 ± 0.63
- promoter activity interaction Z-score [3, 10]: -0.689 ± 0.21
- promoter activity interaction Z-score [3, 11]: 0.141 ± 0.14
- promoter activity interaction Z-score [3, 12]: 1.02 ± 0.8
- promoter activity interaction Z-score [3, 13]: -0.364 ± 0.87
- promoter activity interaction Z-score [3, 14]: 0.129 ± 0.2
- promoter activity interaction Z-score [3, 15]: -0.19 ± 0.57
- promoter activity interaction Z-score [3, 16]: 1.43 ± 0.23
- promoter activity interaction Z-score [3, 17]: -0.565 ± 1.7
- promoter activity interaction Z-score [3, 18]: -0.303 ± 0.73
- promoter activity interaction Z-score [4, 7]: -0.543 ± 0.46
- promoter activity interaction Z-score [4, 8]: 1.13 ± 0.88
- promoter activity interaction Z-score [4, 9]: -0.203 ± 0.46
- promoter activity interaction Z-score [4, 10]: -1.41 ± 0.17
- promoter activity interaction Z-score [4, 11]: 0.385 ± 0.037
- promoter activity interaction Z-score [4, 12]: 1.33 ± 2
- promoter activity interaction Z-score [4, 13]: -0.405 ± 0.69
- promoter activity interaction Z-score [4, 14]: -0.722 ± 0.24
- promoter activity interaction Z-score [4, 15]: -0.69 ± 0.072
- promoter activity interaction Z-score [4, 16]: -0.124 ± 0.43
- promoter activity interaction Z-score [4, 17]: -1.16 ± 1.2
- promoter activity interaction Z-score [4, 18]: -1.07 ± 0.27
- promoter activity interaction Z-score [5, 7]: 0.278 ± 0.064
- promoter activity interaction Z-score [5, 8]: 0.333 ± 0.11
- promoter activity interaction Z-score [5, 9]: -0.00514 ± 0.076
- promoter activity interaction Z-score [5, 10]: -0.126 ± 0.11
- promoter activity interaction Z-score [5, 11]: 0.305 ± 0.13
- promoter activity interaction Z-score [5, 12]: 0.172 ± 0.0071
- promoter activity interaction Z-score [5, 13]: -0.21 ± 0.25
- promoter activity interaction Z-score [5, 14]: 0.164 ± 0.46
- promoter activity interaction Z-score [5, 15]: 0.0318 ± 0.13
- promoter activity interaction Z-score [5, 16]: 0.1912 ± 0.0014
- promoter activity interaction Z-score [5, 17]: -0.194 ± 0.19
- promoter activity interaction Z-score [5, 18]: -0.106 ± 0.33
- promoter activity interaction Z-score [5, 19]: -0.0693 ± 0.29
- promoter activity interaction Z-score [6, 7]: -0.174 ± 0.12
- promoter activity interaction Z-score [6, 8]: 0.0726 ± 0.53
- promoter activity interaction Z-score [6, 9]: -0.67 ± 1.8
- promoter activity interaction Z-score [6, 10]: -1.94 ± 0.062
- promoter activity interaction Z-score [6, 11]: 0.647 ± 0.59
- promoter activity interaction Z-score [6, 12]: -0.497 ± 0.27
- promoter activity interaction Z-score [6, 13]: -0.241 ± 1
- promoter activity interaction Z-score [6, 14]: -0.196 ± 0.045
- promoter activity interaction Z-score [6, 15]: 0.105 ± 0.69
- promoter activity interaction Z-score [6, 16]: -0.22 ± 1.1
- promoter activity interaction Z-score [6, 17]: 1.61 ± 1
- promoter activity interaction Z-score [6, 18]: -0.251 ± 0.32
- promoter activity interaction Z-score [6, 19]: -1.04
